From PubChem BioAssay AID932 (The Scripps Research Institute Molecular Screening Center, 2007) come the findings set out here.

The campaign covered roughly 200,000 compounds. About 5,100 (2.5%) were called active. What follows is part of a selection rich in actives, with near analogues and random picks from the rest. Unmarked numbers belong to inactive results.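 How the source made its calls: active means activation above the screen-wide mean activation plus 3 SD (cut at about 130% in these data); inactive means the rest.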

The assay can be described thus: STAT1 signaling activators, primary screen, cell-based, HTS, luciferase reporter (AID 932).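 Further: raw ratio to IFN-gamma control signal so 100% means no change and 0% no light.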 To be noted: NIH 3T3 STAT1-luciferase reporter, IFN-gamma, luminescence; at 5.5 µM; hits give high values; 100% = IFN-gamma alone, no compound.
Consider `CCOC(=O)C1CN(C)CCC1=O` (stereo not given), for which the activation (% of control) was 96.3%.

Consider `CC(C)(C)c1ccc(OC(=O)N2CCCCC2)cc1`, for which the activation (% of control) was 146% (active).

As for `Cc1ccccc1N1C(=O)NC(=O)/C(=C\c2cc(C)n(C)c2C)C1=O`, the activation (% of control) is 92.7%.

Consider `O=C(Nc1cccc(OC(=O)N2CCCCC2)c1)N1CCOCC1`, for which the activation (% of control) was 101%.

`CN1CCN(C(=O)COc2ccc(C(C)(C)C)cc2Br)CC1`: the activation (% of control) is 97%.
